Out of some 370,000 compounds screened, about 2,100 (0.57%) were called active. This is one part of a sample in which actives are shown more often than they occur.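 Rule for the calls: active = inhibition above mean plus 3 SD of compounds lying within the high and low control bounds (cut at about 19% in these data); inactive = the rest.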
target: Group 3 secretory phospholipase A2 (Homo sapiens) (UniProt Q9NZ20); assay: HGIII-sPLA2 enzyme inhibition – biochemical, QFRET, BODIPY PC-A2 liposome substrate, primary screen (AID 743126); details: QFRET BODIPY PC-A2 liposome hydrolysis, fluorescence; at 12.2 µM; stronger effect = higher value;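 note: 0% = median of test compound wells and 100% = no enzyme DMSO wells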
Sequence (Q9NZ20 whole entry, looked up): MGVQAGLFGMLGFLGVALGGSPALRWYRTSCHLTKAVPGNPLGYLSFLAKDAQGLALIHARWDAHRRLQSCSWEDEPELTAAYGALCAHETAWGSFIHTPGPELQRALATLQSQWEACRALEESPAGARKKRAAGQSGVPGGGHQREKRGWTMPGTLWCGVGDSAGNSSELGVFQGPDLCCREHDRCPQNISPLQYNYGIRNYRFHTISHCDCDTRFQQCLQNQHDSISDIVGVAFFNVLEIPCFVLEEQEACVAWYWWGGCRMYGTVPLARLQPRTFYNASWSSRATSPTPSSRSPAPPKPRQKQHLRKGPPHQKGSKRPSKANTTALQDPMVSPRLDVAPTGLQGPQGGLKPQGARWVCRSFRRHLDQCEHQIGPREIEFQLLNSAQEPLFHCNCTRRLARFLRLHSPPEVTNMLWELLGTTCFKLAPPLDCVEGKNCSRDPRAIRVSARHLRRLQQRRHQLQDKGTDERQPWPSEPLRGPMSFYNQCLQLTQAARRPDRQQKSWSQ

inhibition, inactive:
C=CCN1C(=O)[C@H](CC(=O)N2CCN(C(=O)OCC)CC2)[C@@]2(C(=O)OCC)CCCC=C12 -3.08%
Cc1cc2cc(CNC(=O)c3cccs3)ccc2[nH]1 1.16%
NC(=O)C1(Nc2ccc(-c3ccccc3)cc2)CCCC1 0.79%
CCN(CC)C(=O)CSc1nc2ccccc2n1CC(=O)N1CCN(c2ccccc2OC)CC1 0.24%
CC(C)=C1C2CCC1C1C(=O)N(NC(=O)c3ccco3)C(=O)C21 (stereo not drawn) 0.15%
Cc1c(C(C)c2ccccc2O)[nH]c2ccccc12 (stereo not drawn) -10.4%
COc1ccc(-n2c(COc3ccc(C)cc3)nnc2SCC(=O)Nc2ccc(Oc3ccccc3)cc2)cc1 -8.43%
COc1ccc([C@H]2OC(=O)C[C@H]2C(=O)N2CCN(c3ccccc3F)CC2)cc1OC -0.35%
O=C1CCC2(CCC(c3ccc(Cl)cc3)CC2)N1CCO (stereo not drawn) 7.89%
Cc1cc(=O)[nH]c(SCC(=O)Nc2ccc(Cl)cc2C)n1 1.76%
Cc1nc(CNc2ncnc3ccc(-c4ccc5c(c4)OCO5)cc23)cs1 -8.39%
CCC(=O)Nc1ccc2c(c1)C(=O)N(C)[C@@H]1CC[C@@H](CC(=O)NCCc3ccccc3)O[C@H]1CO2 4.64%
Cc1ccc(NC(=O)Cc2cccc(F)c2)c(S(=O)(=O)N2CCOCC2)c1 -2.31%
O=C(CSc1nnc(-c2ccccc2)n1Cc1ccco1)Nc1ccccc1-c1ccccc1 -10.1%
CCc1ccccc1NC(=O)CSc1nnc(-c2cccs2)o1 0.47%
O=C(CNS(=O)(=O)c1ccccc1F)N1CCN(c2ccccn2)CC1 5.26%
CCOc1ccc(-c2n[nH]c(=S)n2/N=C/c2cc3c(cc2[N+](=O)[O-])OCO3)cc1 1.67%
CCc1c(Nc2ccccc2C)nc(N)[nH]c1=O 8.22%
Cc1ccc(CN2CCCCC(NC(=O)C3CCCCC3)C2=O)cc1 (stereo not drawn) 2.08%
CN(C)[C@H]1CCN(c2cccc3c2S(=O)(=O)N2CC[C@H](C2)O3)C1 -0.04%
CCc1cc(C(c2ccccc2OC)N2CCOCC2)c(NC(=O)c2ccccc2)s1 (stereo not drawn) -10.3%
CC(c1c[nH]c2ccccc12)c1c(-c2ccccc2)n(C)c2ccccc12 (stereo not drawn) -21.1%
COc1ccc2c(c1)CN1CN(CCc3ccccc3)S(=O)(=O)CC21 (stereo not drawn) 1.49%
O=C(OC12CCCN(C1)/C(=C/c1cccnc1)C2)C1CCCC1 (stereo not drawn) -0.59%
COc1cccc(CNC(=O)C2CCCN(c3nc4ccccc4o3)C2)c1OC (stereo not drawn) 10.2%
O=C(NN1C(=O)C2CCCCC2C1=O)c1ccco1 (stereo not drawn) -6.36%
O=C(CN1CCC(NC(=O)NCc2ccccc2)CC1)Nc1ccc2c(c1)OCCO2 4.02%
CCCCNC(=O)C[C@@H]1C(=O)N(CCc2ccc(Cl)cc2)C2=CCCC[C@]21C(=O)OCC -11%
O=c1cnnc(Nc2ccccc2)[nH]1 6.17%
Cc1ccc(C(=O)N(Cc2ccccn2)CC2CCCO2)cc1 (stereo not drawn) 1.49%
COc1ccc(CSc2nnc(SCC(=O)Nc3ccccc3C(F)(F)F)s2)cc1 -11.2%
CC(C)N1CCCCC(NC(=O)C(C)(C)C)C1=O (stereo not drawn) -4.58%
CCc1ccc(-c2nn(-c3ccccc3)cc2CSC(=N)N)cc1 15.7%
COc1cc(OC)cc(-c2nc3nc(C)c(CCC(=O)NCc4ccco4)c(C)n3n2)c1 9.12%
Oc1ccc(/C=C/c2c(F)cccc2F)c2cccnc12 16%
Nc1ccc2[nH]c(=S)sc2c1 1.91%
Cc1ccc(-c2nc(C3CCCN(S(=O)(=O)c4ccc(Br)s4)C3)no2)cc1 (stereo not drawn) 7.46%
CCCCOCCCNC(=O)C[C@H]1C[C@@]2(C(=O)OC)C(=C[C@H](C(C)(C)C)O[C@@H]2C)N(CCc2ccc(OC)c(OC)c2)C1=O -14.2%
CN1[C@H](Cc2ccccc2)COc2cccc(N3CCSCC3)c2S1(=O)=O -2.69%
C#CCNC(=O)C[C@H]1C[C@@]2(C(=O)OC)C(=C[C@H](C(C)C)O[C@@H]2C2CC2)N(Cc2ccco2)C1=O 3.7%
O=C(COc1ccc(S(=O)(=O)NCCc2ccccc2)cc1)N1CCCC1 -5.12%
CCC(NC(=O)C1C2C=CC3(CN(Cc4ccccc4)C(=O)C13)O2)c1ccccc1 (stereo not drawn) -3.46%
COc1ccc(S(=O)(=O)NCCCCOc2ccc(Cl)cc2)cc1 -35.8%
CC(C)(C)C(=O)c1c(N)[nH]c(C(=O)c2ccccc2)c1-c1ccc(F)cc1 5.32%
COC(=O)[C@]12C[C@H](CC(=O)N3CCN(C(=O)C4CC4)CC3)C(=O)N(CCC3=CCCCC3)C1=C[C@H](C(C)C)O[C@@H]2C1CC1 4.41%
CC(NCc1ccco1)C(=O)N1CCCCC1 (stereo not drawn) 3.8%
CC(c1ccc(N)cc1)c1cn(C)c2ccccc12 (stereo not drawn) 13.1%
CCOc1ccc(-n2c(SCC(=O)Nc3cc(C)c(NC(=O)c4ccccc4)cc3OC)nnc2-c2cccc(Cl)c2)cc1 2%
CN(C)CC(=O)N[C@@H]1C[C@@H]2O[C@H](CO)CC[C@@H]2O[C@@H]1CCc1ccc(C#Cc2ccccc2)cc1 -19.5%
Cc1cc(=O)[nH]c(SCC(=O)Nc2ccc(F)cc2F)n1 -0.22%
NC(=O)C1(C(N)=O)OC1c1ccc(Cl)cc1Cl (stereo not drawn) -4.76%
O=C(NCC(=O)N1CCN(c2ncc(C(F)(F)F)cc2Cl)CC1)c1ccc(Br)o1 -1.88%
CC(C)CC(=O)NC(=S)Nc1ccc(F)cc1F 6.75%
CC(=O)OCCN1CCCC12CCC(c1ccccc1)CC2 (stereo not drawn) 11.1%
Cc1c(Cl)cccc1NC(=S)NCC(O)c1ccccc1 (stereo not drawn) 8.54%
COC(=O)[C@]12C[C@H](CC(=O)NCc3ccccc3)C(=O)N(CCC3=CCCCC3)C1=C[C@H](C(C)C)O[C@@H]2C1CC1 -0.06%
COc1ccnc(C(=O)N2CCC(Oc3cccnc3)CC2)c1 3.64%
CC(=O)O[C@H]1c2ccccc2-c2ccccc2[C@@H]1OC(C)=O 1.14%
O=C(NCCOc1ccccc1)c1ccccc1F 8.32%
CN(CCc1ccccc1)C(=O)Cn1nc(-c2ccccc2)ccc1=O 4.61%
CC(C)(C)CC(=O)Nc1nc(C(N)Cc2ccc(C(F)(F)F)cc2)cs1 (stereo not drawn) 6.39%
C=C1C(C(C)C)N(C)C2=NC(c3ccccc3)CC(=O)N12 (stereo not drawn) 0%
CCOC(=O)NN1C(=O)c2ccccc2NC1c1cccc(O)c1 (stereo not drawn) -3.61%
O=C(NNC(=O)C1CCN(c2ncccn2)CC1)c1ccccc1 -1.66%
Cc1ccccc1NC(=O)COC(=O)c1ccc(Sc2ncn[nH]2)c([N+](=O)[O-])c1 -13.9%
COc1ccc(C(=O)NNc2cc(C)nc(NNC(=O)c3ccc(OC)cc3)n2)cc1 -3.83%
C=CCN1[C@@H](Cc2ccccc2)COc2cccc(N3CCSCC3)c2S1(=O)=O -0.87%
C=CCn1c(SCC(N)=O)nnc1-c1ccccc1OC 6.66%
COC(=O)[C@]12C[C@H](CC(=O)N3CCOCC3)C(=O)N(Cc3ccc(Cl)cc3Cl)C1=C[C@H](COCc1ccccc1)O[C@@H]2C -3.17%
O=C(CSc1nnc(SCc2ccc(Cl)cc2)s1)N/N=C/c1ccccc1Cl -4.99%
C[C@H]1CCC/C=C/C(=O)c2c(O)cc(O)cc2CC(=O)O1 4.76%

inhibition, active:
CC(C(=O)Nc1ccccc1-c1ccccc1)N1CCOCC1 (stereo not drawn) 19.6%
O=C(CSc1nc2ccccc2n1Cc1ccccc1)NNC(=S)Nc1ccccc1 34.3%
O=C(N/N=C/c1cc(Cl)cc([N+](=O)[O-])c1O)C(O)(c1ccccc1)c1ccccc1 21.2%
Cc1cccc(-n2cnc(C(=O)NNC(=S)Nc3ccccc3)c2)n1 38.5%
CC(=O)Oc1ccc2c(c1)C(=O)c1ccccc1C2=O 20.7%
CCc1ccc(NC2Nc3cc(C)nn3S2)cc1 (stereo not drawn) 23.9%
Cc1ccc(C2Nc3ccccc3C(=O)N2CCN2CCNC2=O)cc1 (stereo not drawn) 19.3%
CC(C)OC(=O)c1ccc(NCc2cc(O)ccc2O)cc1Cl 32.5%
CCCCn1c(=S)[nH]c2ccccc2c1=O 25.3%
O=C(/C=C/c1c(Cl)cccc1Cl)NCc1ccccc1 20%
CCCCOc1ccc(CSC(=N)N)cc1[N+](=O)[O-] 34.6%
S=c1[nH]nc(-c2ccco2)n1/N=C/c1ccccc1 19.3%
COc1ccc(NC(=O)C2C3C=CC(C3)C2C(=O)NCc2ccccn2)c(OC)c1 (stereo not drawn) 20.6%
Cc1c(C(=O)N/N=C/c2ccccc2)[nH]c2c([N+](=O)[O-])cccc12 21.8%
O=C(NN1C(=O)C2C3C=CC(C3)C2C1=O)c1ccco1 (stereo not drawn) 22.3%
CC(=O)/C(=N\Nc1ccc(Cl)cc1Cl)Sc1cccc2cccnc12 20.9%
O=C(NNC(=S)NC(=O)c1cn(-c2ccccc2)nc1-c1ccccc1)c1ccncc1 19.6%

Reference: PubChem BioAssay AID743126 (The Scripps Research Institute Molecular Screening Center, 2013)
